Compound activity from PubChem BioAssay.
CYP2C9 inh: blocks human cytochrome P450 2C9; P11712; CYP2C9 Supersomes, luciferin-H conversion, luminescence; inhibition, % at 5 µM; actives 20% (n = 96,000); AID 777;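 active = blocking of liver enzyme CYP2C9 beyond about 50% at 5 µM, limit read from the data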
CYP2C9 act: activators of human CYP2C9; P11712; recombinant CYP2C9, luciferin-H conversion, luminescence; hits give high values; factor 1 = untreated enzyme, 0 = blocked; activation factor at 5 µM; actives 1.4% (n = 96,000); AID 1024;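 active = activation factor of 2 or more for CYP2C9 at a 5 µM dose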;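 note: 0 = sulfaphenazole-blocked wells and 1 = vehicle-only wells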
CYP2C19 activ: increases human CYP2C19 enzyme activity; AID 1025; 96,000 tested, under 10 active; P33261; activation factor at 5 µM; recombinant CYP2C19, luciferin-H EGE luminescence; hits give high values; 0 = fully inhibited enzyme, 1 = untreated enzyme;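 active = activation factor of at least 2 at 5 µM in the primary screen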;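 note: 0 = wells with 2.5 mM tranylcypromine and 1 = vehicle-only wells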
Target sequence (P33261 whole entry, looked up): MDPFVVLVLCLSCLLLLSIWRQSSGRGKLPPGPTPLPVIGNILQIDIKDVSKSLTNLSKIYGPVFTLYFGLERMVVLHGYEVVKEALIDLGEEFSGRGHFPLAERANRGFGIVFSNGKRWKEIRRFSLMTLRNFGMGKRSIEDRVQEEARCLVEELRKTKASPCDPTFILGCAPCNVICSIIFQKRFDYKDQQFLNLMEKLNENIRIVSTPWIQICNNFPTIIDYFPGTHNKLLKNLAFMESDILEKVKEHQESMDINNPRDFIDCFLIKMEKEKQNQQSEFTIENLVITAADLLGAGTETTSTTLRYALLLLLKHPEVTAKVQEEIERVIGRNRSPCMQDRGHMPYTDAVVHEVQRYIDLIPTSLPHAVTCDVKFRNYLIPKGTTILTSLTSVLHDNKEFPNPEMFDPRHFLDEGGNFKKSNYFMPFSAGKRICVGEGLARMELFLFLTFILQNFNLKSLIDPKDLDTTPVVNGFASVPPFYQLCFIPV
PLAP act: activators of human placental alkaline phosphatase; activation fold at 20 µM; purified PLAP enzyme, luminescent substrate read-out; hits give high values; actives 1.2% (n = 96,000); P05187; in the data active = activation fold above about 2
CYP2C19 inh: human CYP2C19 inhibition; CYP2C19 Supersomes, luciferin-H EGE luminescence, 30 min; AID 778; P33261; actives 21% (n = 96,000); inhibition, % at 5 µM;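 active = CYP2C19 inhibition above a set limit at 5 µM in the primary screen, cut at about 50% in these data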;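 note: plate controls were negative control wells for no effect and 2.5 mM tranylcypromine positive control for full effect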
Starred values were filed as active, the others as inactive. Rows were chosen to be rich in hits. Some 31% of all compounds tested hit in one or more screens of this group.

SMILES	CYP2C9 inh	CYP2C9 act	CYP2C19 activ	PLAP act	CYP2C19 inh
CS(=O)(=O)N1CCN(C2Cc3ccccc3C2)CC1	8	0.9	0.4	1.5	57*
CCC(C)NS(=O)(=O)c1ccc(OCC(=O)NCc2ccco2)cc1 (stereo not given)	25	0.7	1	0.9	5
O=C(O)CCCCCCCCCC(=O)c1cccs1	-11	1.1	1.1	1.3	-6
CCCCn1c(CCn2nc(C)c(Br)c2C)n[nH]c1=S	49	0.5	0.1	2.1*	90*
COc1ccc(OC)c(C2CC(=O)NC(SC)=C2C#N)c1 (stereo not given)	64*	0.4	0.5	1	48
COc1ccc2nc(SCC(=O)Nc3c(C)cccc3C)[nH]c2c1	84*	0.2	0.5	1.4	52*
CCn1c2ccccc2c2cc(NC(=O)CSc3nnc(-c4ccc(OC)cc4)n3N)ccc21	24	0.8	0.8	1.2	18
CC(C)(C)C(=O)Nc1ccc(C(=O)N/N=C/c2ccccc2OC(=O)c2ccccc2)cc1	37	0.6	0.4	1.2	64*
O=C(CSc1nnc2c(Cl)cc(Cl)cn12)N1CCOCC1	-8	1.1	1.3	0.9	-26
CCC(C)(C)n1nnnc1C(c1ccc2ncccc2c1)N1CCN(c2nc3ccccc3s2)CC1 (stereo not given)	88*	0.1	0.9	1.6	7
Cc1cc(C(C)(C)C)oc1C(=O)N(CC(=O)NC1CCCC1)c1cccc(C(F)(F)F)c1	22	0.8	0.7	1.5	32
COc1ccc(OC)c(N(CC(N)=O)S(=O)(=O)c2ccc(OC)c(OC)c2)c1	45	0.6	0.2	0.9	78*
Cc1ccc(C)c(N(C(=O)CCC(=O)Nc2cc(C)on2)C(C(=O)NC2CCCC2)c2ccco2)c1 (stereo not given)	20	0.8	0.5	1.1	54*
CC(=O)Nc1ccc(S(=O)(=O)N(C)CC(=O)Nc2ccccc2N2CCOCC2)cc1	-34	1.3	0.9	0.8	13
Cc1ccc(S(=O)(=O)Nn2c(C)ccc2C)cc1	22	0.8	0.4	1.3	64*
O=C(Nc1cccc(S(=O)(=O)N2CCOCC2)c1)c1ccco1	-8	1.1	0.3	1.1	75*
COc1cccc(/C=N\NC(=O)c2sc(N)nc2C)c1OC	2	1	1	1	4
CN(Cc1ccccc1)C(=O)N[C@@H](Cc1ccccc1)C(=O)O	-12	1.1	1	1	-4
CCN(CC)S(=O)(=O)c1ccc(C(=O)OC2CCCCC2CN(C)C)cc1 (stereo not given)	50*	0.5	0.9	1.5	8
O=C(NC1CCS(=O)(=O)C1)C1CCCCN1S(=O)(=O)c1ccc(Cl)cc1 (stereo not given)	91*	0.1	0.8	1.1	21
CC1CCN(c2cc(N)c(Cl)cc2[N+](=O)[O-])CC1	34	0.7	0.7	0.9	26
CCS(=O)(=O)N1CCCC(c2nc(-c3cccc(OC)c3)no2)C1 (stereo not given)	17	0.8	0.7	1.1	28
Cc1ccccc1C(=O)NNC(=O)Cc1cccc2ccccc12	-25	1.2	0.6	2*	42
O=C(COc1ccc(S(=O)(=O)NCc2ccccc2)cc1Cl)NCC1CCCO1 (stereo not given)	78*	0.2	1	1.4	-1
CN(C)c1ccc(C=Nc2cnn(C)c2C(N)=O)cc1	-8	1.1	1	0.8	2
SMILES	CYP2C9 inh	CYP2C9 act	CYP2C19 activ	PLAP act	CYP2C19 inh
Cc1cc(C)n(-c2nc(-c3cccc(Cl)c3)cs2)n1	-36	1.4	1	0.9	-4
CCOC(=O)c1[nH]c(C)c(C(=O)NCc2cccnc2)c1C	-17	1.2	1	0.9	0
COc1nc(OCCNC(=O)Nc2ccccc2)nc(N(C)C)n1	46	0.5	0.3	1.3	71*
O=C(NC(Cc1ccc2c(c1)OCO2)C(=O)NC(Cc1ccccc1)C(=O)O)c1ccccc1 (stereo not given)	19	0.8	1.1	1.7	-5
CCC(C)(C)C1CCC(=NNC(=O)c2ccoc2C)CC1 (stereo not given)	8	0.9	0.9	0.9	7
Cc1cc(C)c(NC(=O)/C(=C/c2ccco2)c2ccccc2)c(C)c1	68*	0.3	0.2	1.3	77*
COc1ccc(OC)c2[nH]c(=O)c(CCNS(=O)(=O)c3ccc(Cl)cc3)cc12	84*	0.2	0.6	1.4	44
CCN(CC)C(=O)CSc1nnc(CCNC(=O)OC(C)(C)C)o1	-4	1	0.7	1	28
COc1ccc(OC)c(C2CC(=O)N3CN(c4ccc(C)c(Cl)c4)CSC3=C2C#N)c1 (stereo not given)	96*	0	0.5	0.8	54*
c1ccc(-c2csc(N3CCN(c4ccccn4)CC3)n2)cc1	-10	1.1	0.8	0.9	20
COC(=O)c1[nH]c2cc(OC)ccc2c1NC(=O)CCN1CCN(c2ccccc2)CC1	67*	0.3	1.1	1.6	-12
O=C(Nc1nnc(COc2ccc(Cl)cc2)s1)c1cccs1	55*	0.5	0.8	1.3	22
COc1ccccc1CNS(=O)(=O)c1ccc(NC(C)=O)cc1	-114	2.1*	0.2	0.9	77*
CC(=O)Oc1ccc2c(c1)C(=O)c1ccccc1CO2	32	0.7	0.3	1.1	68*
COc1cccc(N2CC(C(=O)NC3CCCCC3)CC2=O)c1 (stereo not given)	-128	2.3*	1	1	-3
O=C(CSC1=NCCS1)Nc1cccc2ccccc12	3	1	0.8	1.3	20
COC(=O)/C(=C\Nc1ccc(OC)cc1)NC(=O)c1ccc(Cl)cc1Cl	20	0.8	0.9	0.9	14
CC(NC(=O)Cn1cnc([N+](=O)[O-])n1)c1ccccc1 (stereo not given)	17	0.8	1	1	2
CCCCCCn1c(N(CC)CC)nc2c1c(=O)[nH]c(=O)n2C	9	0.9	0.8	1	19
CCOc1nc2ccccc2nc1NS(=O)(=O)c1ccccc1	39	0.6	1.1	1.3	-9
COc1cc(/C=C(/C#N)c2nc3ccccc3[nH]2)ccc1OC(=O)c1ccco1	61*	0.4	0.8	1	24
O=C(Oc1ccccc1Cl)c1ccccc1P(=O)(O)O	-5	1.1	1	0.9	-2
CCN(CC)N=Nc1[nH]nc2nc(C)cc(C)c12	6	0.9	1	1.2	-3
CCC(C)NC(=O)C1CCCN(C(=O)Nc2ccc(F)cc2)C1 (stereo not given)	1	1	0.8	1	16
CC(=O)c1ccc(N2CCC(c3cc(-c4ccc(Cl)cc4Cl)n[nH]3)CC2)c([N+](=O)[O-])c1	59*	0.4	0.5	1.1	51*
COc1ccccc1-n1c(CNC(=O)c2ccco2)nnc1SCC(=O)Nc1nccs1	42	0.6	0.8	1	17
